Compounds with a hit are over-represented: about 3.5% of the library has one in this group of screens.
MITF inh – blocks human microphthalmia-associated transcription factor. AlphaScreen MITF homodimerization, bead proximity signal. O75030. actives 0.91% (n = 650,000). inhibition, % at 2.6 µM; in the data active means inhibition above about 50%
Target sequence (O75030 whole entry, looked up): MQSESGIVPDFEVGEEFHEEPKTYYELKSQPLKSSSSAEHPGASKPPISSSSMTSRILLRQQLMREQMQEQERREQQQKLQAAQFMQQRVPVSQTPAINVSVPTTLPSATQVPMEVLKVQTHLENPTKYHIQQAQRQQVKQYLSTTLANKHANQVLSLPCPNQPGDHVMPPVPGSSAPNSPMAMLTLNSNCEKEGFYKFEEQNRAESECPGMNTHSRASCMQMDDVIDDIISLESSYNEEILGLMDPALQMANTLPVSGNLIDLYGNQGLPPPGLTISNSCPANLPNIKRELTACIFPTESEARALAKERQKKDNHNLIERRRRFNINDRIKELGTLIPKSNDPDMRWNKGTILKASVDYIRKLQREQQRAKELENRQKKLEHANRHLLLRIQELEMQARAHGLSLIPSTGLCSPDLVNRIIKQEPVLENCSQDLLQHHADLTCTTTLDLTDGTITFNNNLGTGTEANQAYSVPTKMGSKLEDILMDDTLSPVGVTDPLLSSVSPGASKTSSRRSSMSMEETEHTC
FBW7 act – activators of human E3 ligase FBW7; AID 1259310; Q969H0; normalized activity (activation), % at 26.1 µM; actives 0.13% (n = 650,000); AlphaScreen FBW7–phospho-cyclin E peptide binding, activator screen; in the data active means normalized activity above about 1.9%;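 further: purified mutant Fbw7 with reduced substrate affinity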
GPR151 activ – activators of human GPR151 | PathHunter beta-arrestin GPR151 cells, luminescence | activation, % at 11.2 µM | Q8TDV0 | actives 1% (n = 650,000); in the data active means activation above about 4.9%
TEAD-YAP block – TEAD-YAP interaction inhibition; HEK-TIYL cells, TEAD-Gal4/YAP UAS-luciferase luminescence; inhibition, % at 9.12 µM; actives 1.4% (n = 640,000); AID 1259422; in the data active means inhibition above about 32%
GPR151 confirm – confirmation of human GPR151 activators; shares compounds with GPR151 activ; GPR151 PathHunter beta-arrestin cells, luminescence, 90 min; % of EA-reagent control over plate median; activation, % at 11.2 µM; 6,700 tested, under 10 active; AID 1508609;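 active means mean percent activation across replicates above the confirmation screen cutoff of 4.91%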
GPR119 ag – GPR119 activation, counter-screen for GPR151 activators; shares compounds with GPR151 activ; GPR119 PathHunter beta-arrestin cells, luminescence, 90 min; 0 = compound-well median, 100 = enzyme-acceptor control; activation, % at 11.2 µM; actives 0.3% (n = 6,700);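 active means mean percent activation in the counterscreen above 29.09%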;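 further: counterscreen on off-target GPR119 to flag nonselective hits from the GPR151 activator screen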
Of the large screens only hits and unclear results are named; the others gave an inactive call (follow-up assays come after a bar, where shown); ! = a repeat was not active.

Cc1cc(C)c(S(=O)(=O)N2CCC(C(=O)Nc3cccc([N+](=O)[O-])c3)CC2)c(C)c1	none
CS(=O)(=O)N1CCN(C(=O)c2ccc(Cl)cc2)CC1	GPR151 activ 7.8 | GPR151 confirm inactive | GPR119 ag inactive
COc1ccccc1NC(=O)c1ccc2c(c1)C(=O)N(N1C(=O)c3ccccc3C1=O)C2=O	none
FC(F)(F)c1cccc(CNc2ccnc(-c3ccccc3)n2)c1	GPR151 activ 5.0!, TEAD-YAP block 37! | GPR151 confirm inactive | GPR119 ag inactive
O=c1c2c(-c3ccccc3)csc2ncn1Cc1ccc([N+](=O)[O-])cc1	GPR151 activ 5.6 | GPR151 confirm inactive | GPR119 ag inactive
CC(=O)Nc1ccc(Nc2nc(Nc3nccc4ccccc34)ncc2C)cc1	none
COc1cccc2cc(-c3csc(NC(=O)CCC(=O)N4CCC(C(N)=O)CC4)n3)c(=O)oc12	GPR151 activ 5.2 | GPR151 confirm inactive | GPR119 ag inactive
Nc1nnc(SCC(=O)Nc2nnc(SCC(=O)Nc3ccc(Cl)c(Cl)c3)s2)s1	none
CCCC(C)NS(=O)(=O)c1c(C)cc(C)cc1C (stereo not given)	GPR151 activ 7.7 | GPR151 confirm inactive | GPR119 ag inactive
c1cc(-c2nc3ccc(Nc4nccc(-c5cncc(N6CCOCC6)c5)n4)cc3o2)ccn1	none
COc1cc(OC)cc(C(=O)NNC(=O)Nc2ccc(Cl)c(Cl)c2)c1	none
COC(=O)c1cc(-c2ccccc2)n(CC(=O)O)c1C	GPR151 activ 5.5 | GPR151 confirm inactive | GPR119 ag inactive
CCCCN(CC)C(=O)c1c[nH]c2ccc(S(=O)(=O)N(C)c3ccc(Cl)cc3)cc2c1=O	none
Cc1ccc(-c2cnc3c(Nc4ccc5[nH]ccc5c4)nccn23)cc1	none
COc1cccc(CN2CCN(Cc3ccccc3O)CC2CCO)c1 (stereo not given)	GPR151 activ 8.1 | GPR151 confirm inactive | GPR119 ag inactive
c1ccc2c(Nc3ncnc4[nH]ncc34)cccc2c1	none
CC(=O)c1ccc(NC(=O)CSc2nnc(C34CC5CC(CC(C5)C3)C4)n2C)cc1	GPR151 activ 6.2 | GPR151 confirm inactive | GPR119 ag inactive
O=C(Nc1nc2c(s1)CCCC2)C1CN(c2nc3ccccc3s2)C1	GPR151 activ 9.8 | GPR151 confirm inactive | GPR119 ag inactive
O=C(O)c1cccc(N2C(=O)c3cccc4c(Br)ccc(c34)C2=O)c1	none
CC(=O)c1cccc(-c2nc(NCCCN3CCCC3=O)c3ncn(CCN4CCCC4=O)c3n2)c1	none
CCOC(=O)N1CCN(C(=O)C2(c3cccs3)CCCC2)CC1	none
CCC1CCCCN1S(=O)(=O)c1ccc2c(c1)CC(C)N2C(C)=O (stereo not given)	none
Cc1ccc(-n2[nH]c(C)c(C=Nc3cccc(C(=O)O)c3)c2=O)cc1	GPR151 activ 5.4! | GPR151 confirm inactive | GPR119 ag inactive
N#Cc1ccccc1OCC(=O)N=Nc1c(O)[nH]c2ccc([N+](=O)[O-])cc12	none
COc1cc2[nH]c(=S)nc(Nc3ccncc3)c2cc1OC	none
COc1ccc(C(=O)NNC(=O)CSc2ncn[nH]2)cc1	GPR151 activ 11 | GPR151 confirm inactive | GPR119 ag inactive
CCC(Sc1nc2ccccc2c(=O)n1CCc1ccc(OC)c(OC)c1)C(=O)N(CC)CC (stereo not given)	GPR151 activ 6.0 | GPR151 confirm inactive | GPR119 ag inactive
Cc1ccc(N2CC(C(=O)Nc3ccccc3C(=O)NC(C)C)CC2=O)cc1 (stereo not given)	GPR151 activ 6.3 | GPR151 confirm inactive | GPR119 ag inactive
COc1ccc(-c2nc3ccccc3c(=O)n2NCc2ccc(Br)cc2)cc1OC	none
CN(C)C1C(=O)C(C(N)=O)=C(O)C2(O)C(=O)C3=C(O)c4c(O)ccc(Cl)c4C(O)C3CC12 (stereo not given)	none (no result: TEAD-YAP block)
COc1ccccc1-c1nnc(C2CCN(S(=O)(=O)c3ccccc3)CC2)o1	GPR151 activ 5.8 | GPR151 confirm inactive | GPR119 ag inactive
Cc1nnc(N/N=C/c2cc(C)n(-c3ccc(F)cc3)c2C)n1N	GPR151 activ 6.3 | GPR151 confirm inactive | GPR119 ag inactive
O=C(O)CN(Cc1ccc(Cl)cc1)S(=O)(=O)c1ccc(Cl)cc1	GPR151 activ 5.1 | GPR151 confirm inactive | GPR119 ag inactive
CC(=O)NCC(=O)NCC1Cc2cc(-c3cnccn3)cc(Cl)c2O1 (stereo not given)	GPR151 activ 4.9 | GPR151 confirm inactive | GPR119 ag inactive

From PubChem BioAssay
